Only some compounds are listed: those with a hit (about 28% of all), similar ones and a draw of the others.
CYP2C9 inhib: blockers of cytochrome P450 2C9 activity – biochemical, luminescence, ADME assay, primary screen; P11712; CYP2C9 Supersomes, luciferin-H conversion; inhibition, % at 5 µM; 20% of 96,000 active;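 active means blocking of liver enzyme CYP2C9 beyond about 50% at 5 µM, limit read from the data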
Target sequence (P11712 whole entry, looked up): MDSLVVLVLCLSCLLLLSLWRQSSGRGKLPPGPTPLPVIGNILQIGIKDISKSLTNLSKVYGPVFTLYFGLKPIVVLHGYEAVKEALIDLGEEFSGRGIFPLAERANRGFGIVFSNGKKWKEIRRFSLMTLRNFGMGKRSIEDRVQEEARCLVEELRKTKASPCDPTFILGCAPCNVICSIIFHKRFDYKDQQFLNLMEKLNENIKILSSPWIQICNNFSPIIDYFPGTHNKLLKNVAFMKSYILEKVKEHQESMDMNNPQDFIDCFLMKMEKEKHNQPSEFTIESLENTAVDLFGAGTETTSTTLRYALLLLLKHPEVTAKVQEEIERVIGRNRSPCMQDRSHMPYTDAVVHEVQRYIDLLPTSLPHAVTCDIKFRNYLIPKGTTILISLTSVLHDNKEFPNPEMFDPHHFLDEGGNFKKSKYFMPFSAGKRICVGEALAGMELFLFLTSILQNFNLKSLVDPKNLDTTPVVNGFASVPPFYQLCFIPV
CYP2C19 inh: blockers of cytochrome P450 2C19 activity – biochemical, luminescence, ADME assay, primary screen; P33261; CYP2C19 Supersomes, luciferin-H EGE luminescence, 30 min; inhibition, % at 5 µM; 21% of 96,000 active; AID 778, 2007;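 active means CYP2C19 inhibition above a set limit at 5 µM in the primary screen, cut at about 50% in these data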
hDAT+cocaine: changed hDAT dopamine uptake under cocaine IC80, either direction, primary screen, cocaine antagonist project, cell-based, LLC-PK1 hDAT, [14C]-dopamine uptake, MLSMR; LLC-PK1 hDAT cells, [14C]-dopamine uptake with cocaine IC80; actives deviate in either direction; B-score at 10 µM; 1.3% of 110,000 active;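 active means Z score or B-score, a plate-position-corrected score, falls beyond the plate's 99.7% confidence bounds, in either direction; inactive means both scores lie inside the 99.7% bounds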
D1 allo mod: D1 CRE-luciferase signal change, two-sided – cell-based, HEK293 D1, dopamine EC30, D1 allosteric modulator project, primary screen. B-score at 10 µM. D(1A) dopamine receptor (Homo sapiens), P21728. 5.9% of 58,000 active. dopamine EC30 potentiation; actives deviate in either direction;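 active means luminescence count or its row- and column-corrected plate score outside the 99.7% band of the plate's sample wells, on either side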
CYP2C9 activ: human CYP2C9 activators, primary screen, biochemical, luminescence; AID 1024, 2008; activation factor at 5 µM; recombinant CYP2C9, luciferin-H conversion; hits give high values; factor 1 = untreated enzyme, 0 = blocked; 1.4% of 96,000 active;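 active means activation factor of 2 or more for CYP2C9 at a 5 µM dose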
CYP2C19 act: human CYP2C19 activators, primary screen, biochemical, luminescence; Cytochrome P450 2C19 (Homo sapiens), P33261; recombinant CYP2C19, luciferin-H EGE luminescence; hits give high values; 0 = fully inhibited enzyme, 1 = untreated enzyme; 96,000 tested, under 10 active; activation factor at 5 µM;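 active means activation factor of at least 2 at 5 µM in the primary screen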
Large screens that a line does not name were inactive.

CCCc1cc(=O)oc2cc3occ(C)c3cc12	CYP2C9 inhib 76, CYP2C19 inh 71
COc1cccc(NC(=O)C(NCC2CCCCC2)c2ccccc2)c1 (stereo not given)	CYP2C9 inhib 77, CYP2C19 inh 79 (no result: D1 allo mod)
c1ccc(-n2c(SCC3CCCCO3)nnc2-c2cnccn2)cc1 (stereo not given)	none
COC(=O)c1c(NC(=O)c2nc3ncccn3n2)sc(C(=O)N(C)C)c1C	none (no result: hDAT+cocaine)
Cc1cccc(-c2nnc(SCc3cc(=O)[nH]c4ccccc34)n2C)c1	CYP2C19 inh 84, CYP2C9 activ 2.1
CC(C)(C)c1ccc(C(=O)N2CCC(C(=O)NCc3ccco3)CC2)cc1	none (no result: CYP2C9 inhib, CYP2C19 inh, D1 allo mod, CYP2C9 activ, CYP2C19 act)
O=C(Cc1ccccc1)N/N=C/c1ccc(OCC(=O)Nc2ccccc2)cc1	none (no result: D1 allo mod)
Cc1ccc2nc3c(c(N)c2c1)CCN3c1ccccc1	CYP2C19 inh 69
O=C(NC1CCCCC1)N1CCCC1	none (no result: CYP2C9 inhib, CYP2C19 inh, D1 allo mod, CYP2C9 activ, CYP2C19 act)
CCN(CC)C(=O)CSc1nnc([C@H](Cc2c[nH]c3ccccc23)NC(=O)OC(C)(C)C)o1	CYP2C9 inhib 62, CYP2C19 inh 53
COc1ccc(CNC(=O)COC(=O)C2=COCCO2)cc1	none (no result: D1 allo mod)
Cc1c(O)c(CN2CCCC2)cc2c3c(c(=O)oc12)CCC3	CYP2C9 inhib 52
Cc1ccc(C)c(NC(=O)Cn2nc(C)c3ccccc3c2=O)c1	none
CCOC(=O)c1sc(=S)n(-c2ccc(F)c(F)c2)c1N	none
COc1ccccc1N1CCN(CC(=O)c2c(C)[nH]c3ccccc23)CC1	CYP2C19 inh 86.8
Cc1noc(C)c1CSc1ncnc2sc3c(c12)CCC3	none (no result: D1 allo mod)
CC(=O)Nc1ccc(S(=O)(=O)N2CCC(NC(C)=O)(c3cccc(F)c3)CC2)cc1	CYP2C9 inhib 75, CYP2C19 inh 93
CCOC(=O)COc1ccc(S(=O)(=O)NCc2ccco2)cc1	CYP2C19 inh 73
COc1ccccc1N1CCN(/N=C/c2c(C)nn(-c3ccccc3)c2C)CC1	none (no result: D1 allo mod)
CCCCC(=O)Nc1nnc(SCC(=O)N2CCN(c3ccccc3OC)CC2)s1	none
COCCCNC(=O)c1sc2ncnc(N3CCc4ccccc4C3)c2c1C	none (no result: CYP2C9 inhib, CYP2C19 inh, D1 allo mod, CYP2C9 activ, CYP2C19 act)
Cc1ccc(C)c(S(=O)(=O)N2C(=S)NC(=O)C2CC(C)C)c1 (stereo not given)	CYP2C9 inhib 80 (no result: D1 allo mod)
O=C(c1c[nH]c(C(=O)C(Cl)(Cl)Cl)c1)c1ccccc1Cl	CYP2C9 inhib 72.5 (no result: D1 allo mod)
CCOC(=O)C1CCN(C(=O)c2sc3ncnc(N4CCC(C)CC4)c3c2C)CC1	hDAT+cocaine 2.5 (no result: CYP2C9 inhib, CYP2C19 inh, D1 allo mod, CYP2C9 activ, CYP2C19 act)
CCOC(=O)c1ccccc1NC(=O)COC(=O)C1=COCCO1	CYP2C9 inhib 68
CCC[C@@H]1CCCO[C@@](C(=O)NCc2ccccn2)(C(F)(F)F)C1	none (no result: CYP2C9 inhib, CYP2C19 inh, D1 allo mod, CYP2C9 activ, CYP2C19 act)
Cc1ccc(CC(=O)Nc2nc3c(s2)CCCC3)cc1	CYP2C9 inhib 87 (no result: D1 allo mod)
O=C(Nc1ccc(NC(=O)c2ccc(S(=O)(=O)c3ccccc3)cc2)cc1)c1ccccc1	none (no result: hDAT+cocaine, D1 allo mod)
COc1ccc(-c2noc(CCC(=O)NCCN(C)Cc3ccccc3)n2)cc1	none
C=CCn1c(SCC(=O)NC(=O)NCc2ccco2)nc2sc(CC)cc2c1=O	CYP2C9 inhib 71
Cc1ccc2nc(NCCCO)nc(-c3ccccc3)c2c1	hDAT+cocaine 3.06 (no result: D1 allo mod)
CCCC[n+]1ccn(-c2nc3ccccc3nc2[N-]S(=O)(=O)c2ccc(C)cc2)c1	CYP2C9 inhib 72.0 (no result: D1 allo mod)
N#CC1=C(SCC(=O)Nc2nccs2)NC(=O)CC1c1ccccc1 (stereo not given)	CYP2C9 inhib 86.7, CYP2C19 inh 58.5 (no result: D1 allo mod)

Source: PubChem (several laboratories)
